Consider eight compounds from PubChem BioAssay (NCI).

Compounds without any hit were thinned out: in the full panel of roughly 83,000, 20% have a hit.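 How to read the values: 0–100, growth inhibition (40 = 60% inhibited); 0, no net growth; -100 to 0, cell death (-40 = 40% of starting cells died; -100 = all dead).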 Unmarked numbers belong to inactive results. Active and inactive are the calls of the source. How the source made its calls: active means growth percent below 10; inactive means the rest.

Test systems include HCT-15 colon; HT29 colon; SNB-75 CNS; SNB-19 CNS; U251 CNS; SK-MEL-5 melanoma; LOX IMVI melanoma; SK-MEL-28 melanoma; SK-MEL-2 melanoma; EKVX NSCLC; SN12C renal; UO-31 renal; TK-10 renal; ACHN renal; CAKI-1 renal; A498 renal; CCRF-CEM leukemia; UACC-62 melanoma; MOLT-4 leukemia.
Common to all, as to assay: NCI-60 one-dose screen, 48 h (100 = growth as untreated, 0 = no growth, -100 = all killed)
Common to all, as to settings: 10 µM unless noted

For `COc1ccc(C(=O)COC(=O)[C@H](C[Se][Se]C[C@H](NC(=O)c2ccc(Br)cc2F)C(=O)OCC(=O)c2ccc(OC)cc2)NC(=O)c2ccc(Br)cc2F)cc1`, the growth was -30.7% (active) in the experiment on HCT-15 colon; 10.7% in the experiment on HT29 colon; -95.6% (active) with SNB-75 CNS; -38.1% (active) in the experiment on SNB-19 CNS; -85.3% (active) in the experiment with U251 CNS; -8.07% (active) in the experiment on SK-MEL-5 melanoma. For the same compound, the growth with LOX IMVI melanoma is -50.8% (active); with SK-MEL-28 melanoma it was -74.5% (active); in the experiment with SK-MEL-2 melanoma, -93.8% (active); in the experiment with EKVX NSCLC it was -69.4% (active); in the experiment with SN12C renal, -79.9% (active); in the experiment on UO-31 renal, -95.4% (active). The growth in the experiment with TK-10 renal was -79.6% (active); with ACHN renal, -86.9% (active); in the experiment on CAKI-1 renal it was -83.2% (active); with A498 renal, -23.8% (active); in the experiment on CCRF-CEM leukemia, -25.4% (active).

Regarding `Oc1ccc(-c2nc3ccc4[nH]ncc4c3c3c2CCCC3)c2cccnc12`, the growth is 4.75% (active) with HCT-15 colon; 12.1% in the experiment on HT29 colon; -23.1% (active) in the experiment with SNB-75 CNS; 13.7% in the experiment on SNB-19 CNS; -4.46% (active) in the experiment on U251 CNS; -4.91% (active) with SK-MEL-5 melanoma. In addition, the growth in the experiment with UACC-62 melanoma was -11.5% (active); in the experiment on LOX IMVI melanoma, 3.42% (active); in the experiment on SK-MEL-28 melanoma it was 13.3%; with SK-MEL-2 melanoma it was 5.36% (active); in the experiment with EKVX NSCLC it was -23.1% (active); with SN12C renal, 4.02% (active). For the same compound, the growth is -30.4% (active) in the experiment with UO-31 renal; 17.4% with TK-10 renal; 2.65% (active) in the experiment with ACHN renal; -25.7% (active) in the experiment on CAKI-1 renal; -25.7% (active) in the experiment on A498 renal; 4.86% (active) in the experiment with CCRF-CEM leukemia. For the same compound, in the experiment with MOLT-4 leukemia, the growth is 5.17% (active).

Consider `O=C(CSc1nc2ccccc2[nH]1)Nc1cccc(Cl)c1`, for which the growth is 109% in the experiment on HCT-15 colon; 112% in the experiment with HT29 colon; 81.6% in the experiment on SNB-75 CNS; 91.4% in the experiment with SNB-19 CNS; 104% with U251 CNS; 104% with SK-MEL-5 melanoma. Further, the growth is 87.6% with UACC-62 melanoma; 99.6% with LOX IMVI melanoma; 106% in the experiment with SK-MEL-28 melanoma; 104% in the experiment on SK-MEL-2 melanoma; 94.7% in the experiment on EKVX NSCLC; 93% in the experiment with SN12C renal. In addition, the growth in the experiment on UO-31 renal was 77.6%; in the experiment on TK-10 renal, 109%; in the experiment with ACHN renal, 99.2%; in the experiment on CAKI-1 renal, 80.7%; with A498 renal, 73.3%; in the experiment with CCRF-CEM leukemia, 104%. Besides, in the experiment on MOLT-4 leukemia, the growth is 117%.

With `CCOC(=O)Cn1c(=O)c2c(c3ccccc3n2C)n2nnc(-c3ccccc3)c12`, the growth in the experiment with HCT-15 colon is 112%; in the experiment on HT29 colon, 100%; in the experiment with SNB-75 CNS it was 94.2%; in the experiment with SNB-19 CNS it was 104%; with U251 CNS it was 107%; in the experiment with SK-MEL-5 melanoma, 98.4%. The growth is 91.1% with LOX IMVI melanoma; 107% in the experiment on SK-MEL-28 melanoma; 98.3% in the experiment on SK-MEL-2 melanoma; 95.1% in the experiment on EKVX NSCLC; 118% in the experiment with SN12C renal; 74.9% in the experiment with UO-31 renal. Also, the growth in the experiment on TK-10 renal was 120%; with ACHN renal, 97.3%; with CAKI-1 renal, 96.8%; with A498 renal, 127%; in the experiment on MOLT-4 leukemia, 92.8%.

On to `COc1ccc2c(c1)nc(NNC(=O)c1cnccn1)c1cccn12`, for which the growth was 21.5% with HCT-15 colon; 27.2% in the experiment with HT29 colon; 70.5% with SNB-75 CNS; 31.3% in the experiment on SNB-19 CNS; 27.3% in the experiment with U251 CNS; 26.4% in the experiment on SK-MEL-5 melanoma. Besides, the growth with UACC-62 melanoma was 11.5%; with LOX IMVI melanoma, 9.17% (active); in the experiment with SK-MEL-28 melanoma it was 25.1%; in the experiment with SK-MEL-2 melanoma it was 64.8%; in the experiment on EKVX NSCLC it was 22.2%; in the experiment with SN12C renal, 35.4%. Moreover, the growth was 4.76% (active) with UO-31 renal; 31.1% with TK-10 renal; 7.83% (active) in the experiment on ACHN renal; 21.3% with CAKI-1 renal; 49.2% in the experiment on A498 renal; 11.7% with CCRF-CEM leukemia. In the experiment on MOLT-4 leukemia, the growth was 5.36% (active).

Consider `Cc1onc2c(-c3ccccc3)n[nH]c(=O)c12`, for which the growth is 104% in the experiment on HCT-15 colon; 90.4% in the experiment on HT29 colon; 83% in the experiment on SNB-75 CNS; 90.3% with SNB-19 CNS; 97.6% in the experiment with U251 CNS; 105% in the experiment with SK-MEL-5 melanoma. In addition, the growth with UACC-62 melanoma was 95.3%; with LOX IMVI melanoma it was 104%; with SK-MEL-28 melanoma, 108%; in the experiment on SK-MEL-2 melanoma it was 135%; in the experiment with EKVX NSCLC it was 62.8%; in the experiment on SN12C renal, 101%. Besides, the growth in the experiment with UO-31 renal is 106%; in the experiment on TK-10 renal, 78.9%; in the experiment on ACHN renal, 107%; with CAKI-1 renal, 74.1%; with A498 renal, 90.2%; with CCRF-CEM leukemia, 106%. The growth with MOLT-4 leukemia was 76%.

Regarding `CC(=O)OC[C@H]1OC(Sc2sc(C(=O)c3ccc(Cl)cc3)c(N)c2-c2nc3ccccc3s2)[C@H](OC(C)=O)[C@@H](OC(C)=O)[C@@H]1OC(C)=O` (stereo partly specified), the growth in the experiment with HCT-15 colon was 82.3%; with HT29 colon it was 81%; with SNB-75 CNS it was 50.1%; in the experiment with SNB-19 CNS it was 92.8%; in the experiment with U251 CNS, 88.6%; with SK-MEL-5 melanoma, 85.2%. In addition, the growth in the experiment with LOX IMVI melanoma is 68.8%; with SK-MEL-28 melanoma, 94.2%; in the experiment on SK-MEL-2 melanoma, 104%; with EKVX NSCLC, 80.4%; in the experiment on SN12C renal, 54.7%; in the experiment with UO-31 renal, 79.4%. Moreover, the growth in the experiment on TK-10 renal was 134%; in the experiment on ACHN renal, 67.4%; in the experiment with CAKI-1 renal it was 77.1%; with A498 renal, 87.8%; in the experiment on CCRF-CEM leukemia, 70.9%; in the experiment with MOLT-4 leukemia it was 97%.

Regarding `CCOC(=O)NCCc1ccccc1`, the growth was 118% in the experiment with HCT-15 colon; 102% with HT29 colon; 78.7% in the experiment on SNB-75 CNS; 103% with SNB-19 CNS; 108% in the experiment with U251 CNS; 111% in the experiment on SK-MEL-5 melanoma. Further, the growth is 88.8% with UACC-62 melanoma; 93.9% in the experiment on LOX IMVI melanoma; 118% in the experiment with SK-MEL-28 melanoma; 104% in the experiment with SK-MEL-2 melanoma; 111% with EKVX NSCLC; 99.2% in the experiment on SN12C renal. For the same compound, the growth with UO-31 renal was 76.3%; in the experiment with TK-10 renal, 112%; in the experiment on ACHN renal it was 110%; with CAKI-1 renal, 86%; in the experiment on CCRF-CEM leukemia it was 116%; in the experiment with MOLT-4 leukemia it was 90.1%.
